These results are taken from PubChem BioAssay (NCATS).

Structures are written as SMILES. Records with an inconclusive call do not appear. Where a call stands in place of a potency, no number is given. Active and inactive are the calls of the source. Calls come from the whole dose curve; as a rule, active = well fitted inhibition curve with a large enough effect; inconclusive = small, poorly fitted or top-dose-only effect; inactive = no such curve, though single readings can be large or run the other way.
Potency is the fitted concentration of half-maximal effect.

This test concerns Zika virus NS2B-NS3 protease (unlinked complex). The test is described as follows: Primary screen GU Rhodamine qHTS for Zika virus inhibitors: Unlinked NS2B-NS3 protease assay (AID 1347159). Note: nearly all actives have a fitted effect of over 60% in size. The settings on record: Recombinant ZIKV NS2B-NS3 protease, Rhodamine110 substrate fluorescence; series mostly up to 107 µM. In short, it runs like this:
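A qHTS format was used, with compound concentrations ranging up to 114 microM. Each compound was preincubated with 25 nM NS2B-NS3 protease, and the substrate was then added at 1.5 microM. Curves were fitted with a 4-parameter Hill model.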
A general note: Quantitative high-throughput screening tests each substance at several concentrations.
On to `COc1ccc(CCC(=O)O)c(O[C@@H]2O[C@H](CO)[C@@H](O)[C@H](O)[C@H]2O)c1`, for which the Potency result was “inactive”.
On the same count and under the same terms, then `C/C=C(\C)C(=O)OC1C(C)C2(O)C3C=C(C)C(=O)C3CC(CO)=CC2C2C(C)(C)C12OC(C)=O` (stereo not given), with “inactive”; and `CC1(C)CC=C(C#Cc2ccccc2)c2cc(/C=C/c3ccc(C(=O)O)cc3)ccc21`, with 6.31 µM (active); and `CCC1=C(C)C(=O)C(C)CC12C(=O)CCC2C(=O)O` (stereo not given), with “inactive”.
Turning to `C[C@@H]1O[C@@H](O[C@@H]2[C@@H](O)[C@H](O[C@@H]3[C@@H](O)[C@@H](O)[C@H](O[C@H]4[C@H](OC(=O)[C@]56CCC(C)(C)C[C@H]5C5=CCC7[C@@]8(C)C[C@H](O)[C@H](O[C@@H]9O[C@H](C(=O)O)[C@@H](O)[C@H](O)[C@H]9O)[C@@](C)(CO)C8[C@H](O)C[C@@]7(C)[C@]5(C)C[C@H]6O)O[C@@H](CO)[C@@H]4O)O[C@H]3C)OC[C@H]2O)[C@H](O)[C@H](O)[C@H]1O` (stereo not given in full), the activity change, negative = inhibition is 24.9% [at 19.1 µM] (inactive).
In the case of `C/C=C(\C)C(=O)OC[C@H]1O[C@H](O[C@H]2O[C@H](CO)[C@@H](O)[C@H](O)[C@H]2O[C@@H]2O[C@H](CO)[C@@H](O)[C@H](O)[C@H]2O)[C@H](O[C@@H]2O[C@H](CO)[C@@H](O)[C@H](O)[C@H]2O)[C@@H](O)[C@@H]1O`, the Potency entry was “inactive”.
Turning to `CC(=O)c1ccc(O[C@@H]2OC[C@@H](O)[C@H](O)[C@H]2O[C@]2(CO)O[C@H](CO)[C@@H](O)[C@@H]2O)c(O)c1`, the Potency entry was “inactive”.
The same measure, in the same setting: then `CCC(C)C(=O)OC[C@H]1O[C@H](O[C@H]2O[C@H](CO)[C@@H](O)[C@H](O)[C@H]2O)[C@H](O)[C@@H](O)[C@@H]1O` (stereo not given in full), with “inactive”; and `CC1(C)CC[C@]2(C(=O)O[C@@H]3O[C@H](CO)[C@@H](O)[C@H](O)[C@H]3O)CC[C@]3(C)C(=CCC4[C@@]5(C)CC[C@H](O[C@@H]6O[C@H](C(=O)O)[C@@H](O[C@@H]7O[C@H](CO)[C@@H](O)[C@H](O)[C@H]7O)[C@H](O)[C@H]6O[C@@H]6O[C@H](CO)[C@@H](O)[C@H](O)[C@H]6O)C(C)(C)C5CC[C@]43C)C2C1` (stereo not given in full), with “inactive”; and `C[C@H](/C=C/[C@@]1(O)[C@H](C)CC(=O)CC1(C)C)O[C@@H]1O[C@H](CO[C@@H]2OC[C@@H](O)[C@H](O)[C@H]2O)[C@@H](O)[C@H](O)[C@H]1O`, with “inactive”.
Turning to `CC1=CCC(O)C2(C)CCC3C(C)C(=O)OC3C12` (stereo not given), the Potency result is “inactive”.
Still for that read-out and setting: the value for `CCc1nn(CCO)c(CC)c1Oc1cc(C#N)cc(C#N)c1` was “inactive”; that for `CC1(C)CC[C@]2(C(=O)O)CC[C@]3(C)C(=CCC4[C@@]5(C)CC[C@H](O[C@@H]6O[C@H](C(=O)O)[C@@H](O)[C@H](O[C@@H]7O[C@H](CO)[C@H](O)[C@H](O)[C@H]7O)[C@H]6O[C@@H]6O[C@H](CO)[C@@H](O)[C@H](O)[C@H]6O)C(C)(C)C5CC[C@]43C)[C@@H]2C1` (stereo not given in full) was 5.62 µM (active); that for `CC(C)C(NC(=O)c1ccc(O)cc1)C(=O)N1CCCC1C(=O)Nc1c(O)cccc1C(=O)O` (stereo not given) was “inactive”.
As to `CC(=O)NC1CC(=O)C23C(=O)NC(Cc4c[nH]c5ccccc45)C2C(C)=C(C)C(O)C3/C=C/CC(C)/C=C(/C)C(O)C1O` (stereo not given), the Potency result is “inactive”.
For `CC(C)C1NC(=O)C(CC2(O)c3ccccc3N3C(=O)C(Cc4ccccc4)NC32)NC1=O` (stereo not given), the Potency entry was “inactive”.
On the same count and under the same terms, the value for `C[C@@H]1CC2OC(=O)C3=C2C(CCC3O)[C@@]12C[C@@H](c1ccoc1)OC2=O` (stereo not given in full) was “inactive”; that for `O=C(O)c1cc(C(F)(F)F)ccc1N1CC[C@H](OCc2ccccn2)C1` was “inactive”; that for `CC(O)C1NC(=O)C2CCCN2C1=O` (stereo not given) was “inactive”.
The same measure, in the same setting: then `O=C(OCC1OC(Oc2ccc(O)cc2COC(=O)C2(O)C(O)CCC(=O)C2OC(=O)C2C=CCC2)C(OC(=O)C2C=CCC2)C(O)C1O)C1C=CCC1` (stereo not given), with “inactive”; and `C=C1CC23CC1CCC2C12OC(=O)C(C)(C(O)CC1O)C2C3C(=O)O` (stereo not given), with “inactive”; and `COc1cc(C(=O)OC[C@H]2O[C@@H](OC(C)(C)C(=O)O)[C@H](O)[C@@H](O)[C@@H]2O)cc(OC)c1O`, with “inactive”.
Still for that read-out and setting: then `O=C(O)/C=C/c1ccc2occc2c1O[C@@H]1O[C@H](CO)[C@@H](O)[C@H](O)[C@H]1O`, with “inactive”; and `COc1cc2nc(=NC(=O)c3cccnc3)n3c(c2cc1OC)NCC3`, with “inactive”; and `C[C@H]1[C@H](C)CC[C@]2(C(=O)O)CC[C@]3(C(=O)O)C(=CCC4[C@@]5(C)CC[C@H](O[C@@H]6O[C@@H](C)[C@H](O)[C@@H](O)[C@H]6O)C(C)(C)C5CC[C@]43C)[C@H]12` (stereo not given in full), with “inactive”.
